High-throughput results deposited in PubChem BioAssay by National Center for Advancing Translational Sciences (NCATS).
AMA1 RON2 block = qHTS for Inhibitors of AMA1-RON; Towards Development of Antimalarial Drug Lead: Primary Screen; Plasmodium falciparum AMA1 (3D7) - RON2 peptide interaction; AlphaScreen AMA1-biotinylated RON2 peptide binding; Potency, µM (doses to about 58.2 µM), for the others: at the highest dose activity change, negative = inhibition, most hits filed as inhibitors; hit rate 0.2% among 360,000; AID 720542, 2013;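 also: potency is read from the fitted curve at half-maximal effect; 0% = vehicle wells and -100% = peptide control; nearly all actives have a fitted effect of over 45% in size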
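AMA1 (3D7) with his tag at 25 nM final met compounds first, then biotinylated RON2 peptide at 25 nM; detection used donor plus acceptor beads, 10 µg/mL apiece, read by AlphaScreen after 30 min at room temperature.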
Shiga toxin inh = A qHTS for Small Molecule Inhibitors of Shiga Toxin; inhibition, % at 38.7 µM; Vero cells, Shiga toxin protein synthesis inhibition reporter; hit rate 9.2% among 290,000; in the data active = inhibition mostly above about 28%, no sharp cut-off; inactive = mostly below about 43%; also: 0% is about no effect
Cycloheximide cs = Cycloheximide Counterscreen for Small Molecule Inhibitors of Shiga Toxin | max response, % | cell reporter, cycloheximide protein synthesis inhibition counterscreen | hit rate 12% among 300,000; in the data active = max response mostly above about 13%, no sharp cut-off; inactive = mostly below about 14%; also: read at 38.3 µM for the half of the compounds with a filed dose; 0% is about no effect
Pf growth 48h = Primary qHTS for delayed death inhibitors of the malarial parasite plastid, 48 hour incubation | P. falciparum luciferase growth in erythrocytes, 48 h | Potency, µM (doses to about 28.7 µM), for the others: at the highest dose activity change, negative = inhibition, usual class: inhibitors | hit rate 5.9% among 310,000 | AID 504832, 2011; also: potency is read from the fitted curve at half-maximal effect; % is scaled to controls: 0 for no effect and ±100 for the full control effect
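Luciferase-expressing P. falciparum in infected erythrocytes (2% hematocrit, 0.1% parasitemia final) in RPMI 1640/0.5% Albumax were exposed to compound for 48 hours at 37 C, 5% CO2; growth read as luminescence.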
SARS PLP yeast = qHTS of Yeast-based Assay for SARS-CoV PLP; S. cerevisiae expressing SARS-CoV PLpro, growth rescue; Potency, µM (titrated, usually from 32.9 µM), without a hit: at the highest dose activity, positive = growth rescue, hits mostly activators; hit rate 0.19% among 330,000; AID 485353, 2010; calls by dose curve; also: potency is read from the fitted curve at half-maximal effect; 0% is about no effect; nearly all actives have a fitted effect of over 55% in size
Pf growth 96h = Primary qHTS for delayed death inhibitors of the malarial parasite plastid, 96 hour incubation; P. falciparum luciferase reporter growth, 96 h; Potency, µM (series often up to 28.7 µM), without a hit: at the top dose activity change, negative = inhibition, actives largely listed as inhibitors; hit rate 6.9% among 320,000; AID 504834, 2011; also: potency is read from the fitted curve at half-maximal effect; % is scaled to controls: 0 for no effect and ±100 for the full control effect
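Plates of compound plus infected erythrocytes (2% hematocrit, 0.05% parasitemia final) incubate 96 hours, 37 C, 5% CO2. Detection reagent added; reduced luminescence from the parasites' luciferase reporter flags inhibition.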
The depositor's hits bear a star; ? = inconclusive; nt = no result shown; [ ] = dose if it differs, or a comment. Most compounds without a hit are left out; they make up all but 19% or so of the library. Unless noted, calls follow the shape of the dose curve; as a rule, active = well fitted curve in the direction sought with a large enough effect; inconclusive = small, poorly fitted or top-dose-only effect, or another doubt; inactive = no such curve, though single readings can be large; an effect the other way counts as inactive or inconclusive.

SMILES | AMA1 RON2 block | Shiga toxin inh | Cycloheximide cs | Pf growth 48h | SARS PLP yeast | Pf growth 96h
O=C(NCCc1ccccc1)c1cccc(N2CCCC2=O)c1 | ? | 30* | 33* | 98% | -3% | ?
O=C(NCCCn1ccnc1)c1csc2ccccc12 | 11% | -2 | -2 | -14% | -2% | 10µM*
Cc1c(Cl)c(C(=O)N2CCCC2)nn1C | 5% | 2 | 0 | 5% | 7% | 22%
CCCC(=O)N1CCN(c2ccc(NC(=O)c3cc4ccccc4o3)cc2)CC1 | 10% | 3 | -3 | ? | -2% | 11%
O=C(C[n+]1cccc(/C=N/O)c1)NC(=O)Nc1ccccc1 | -11% | nt | nt | nt | nt | nt
CC(C)Oc1ccc2c(c1)OC(c1ccccc1)(C(F)(F)F)NC2=O (stereo not drawn) | -8% | -4 | -4 | 0.83µM* | 1% | 0.19µM*
CC(=O)Nc1ccc(-c2nnc(SCC(=O)c3ccc4c(c3)Cc3ccccc3-4)n2C)cc1 | 7% | 21 | 9 | ? | -11% | ?
CCOC(=O)c1ccc(N=c2ssnc2Cl)cc1 | -18% | 53* | 23* | 58% | -3% | 24%
CC(=O)C12CCCCC1CC1C3CC(C)C4(O)CC(=O)CCC4(C)C3CCC12C (stereo not drawn) | -1% | -17 | -3 | 0% | -2% | 9.3µM*
COc1ccc(S(=O)(=O)n2cccc2)cc1 | 6% | nt | nt | nt | nt | nt
COc1ccc(C(=O)Nc2ccc(C(=O)N3CCCC3)cc2)cc1[N+](=O)[O-] | -4% | 12 | 0 | ? | 0% | 64%
COC(=O)C1CC(O)C(O)C(O)C1 (stereo not drawn) | 0% | nt | nt | nt | nt | nt
Cc1ccnc(NCc2ccc(Br)cc2)c1 | 1% | 35* | 38* | 33% | 1% | 0%
Cc1cccn2c(=O)c3c(nc12)N1CCc2ccccc2C1C1(C3)C(=O)NC(=O)N(C)C1=O (stereo not drawn) | -7% | -16 | 14 | 13µM* | -6% | nt
Cc1ccccc1C(=O)Nc1nnc(-c2ccco2)o1 | 20% | 57* | 33* | ? | -2% | ?
CCOC(=O)c1c(C)n(C)c2ccc(OC)c(NC(=O)CN3CCN(C4CCCCC4)CC3)c12 | 1% | -18 | 10 | ? | 9% | nt
O=C(Cc1cccc2ccccc12)NC(=S)Nc1cccc(C(=O)O)c1 | 16% | -9 | -2 | -10% | 8% | 18%
O=C(NC1CCCCCCC1)c1ccc(F)c(S(=O)(=O)N2CCOCC2)c1 | 7% | nt | nt | ? | -2% | ?
O=C(N/N=C1\CCc2ccccc21)c1ccc(O)cc1 | 2% | 57* | 43* | 67% | 0% | 42%
COc1ccccc1CC(=O)Nc1ccc2nc(C)sc2c1 | -9% | 80* | 25* | 54% | 0% | 34%
CCOc1ccccc1NC(=O)c1nnn(-c2ccc3c(c2)OCCO3)c1N | 0% | 64* | 26* | 30% | -21% | ?
O=C(CSc1nnc(-c2ccccc2F)o1)N1CCNC1=O | 7% | nt | nt | 190% | 1% | 88%
S=C(NCCc1ccccc1)Nc1ccc(Cl)cc1Cl | 92% | 61* | 34* | -5% | -2% | 41%
COc1ccc(-n2c(SC)nnc2-c2c[nH]c3ccccc23)cc1 | 0% | -13 | -6 | nt | 4% | ?
COc1ccc2[nH]c(=O)c(CN(CCCN(C)C)C(=O)Nc3ccc(F)cc3)cc2c1 | -1% | 16 | -3 | 13µM* | -2% | 54%
SMILES | AMA1 RON2 block | Shiga toxin inh | Cycloheximide cs | Pf growth 48h | SARS PLP yeast | Pf growth 96h
S=C(NCc1ccncc1)Nc1ccc(Cl)cc1 | 5% | 1 | -3 | -15% | -20% | -8%
COc1ccc(N(C(=O)c2snc(C(N)=O)c2N)C(C(=O)NC2CCCCC2)c2ccc(F)cc2)c(OC)c1 (stereo not drawn) | -4% | 17 | 5 | ? | 0% | 14%
COc1ccc(-n2c(=O)c(CCC(=O)N(C)Cc3cccs3)nc3ccccc32)cc1 | -1% | nt | nt | 13µM* | 0% | ?
N#CCSc1nc2ccccc2c(=O)n1CC1CCCC1 | 0% | -13 | 9 | -36% | -1% | 112%
COc1ccc(C2=C/C(=C\c3cccc(OC(C)=O)c3)C(=O)O2)cc1 | 56% | 34 | 24* | 18% | 0% | ?
Cc1ccc(C)c(NC(=O)C[n+]2ccccc2)c1 | -9% | -3 | 2 | 25% | 7% | ?
CCOc1ccc(CC(=O)N2CCN=C2SC)cc1 | -2% | 20 | 2 | 12% | 1% | 2%
CC1CCN(CC(=O)N2CCc3ccccc32)CC1 | -1% | 25 | 17* | -2% | 3% | -21%
CCOc1ccc2nc(NC(=O)C3CCN(c4cnccn4)CC3)sc2c1 | -16% | 48 | -3 | 9.3µM* | -4% | 28%
CC(CC(=O)Nc1ncc([N+](=O)[O-])s1)c1ccccc1 (stereo not drawn) | -14% | 87* | 26* | 3% | -7% | 101%
CC(C)c1ccccc1-n1c(SCC(=O)N2CCN(c3ccccc3)CC2)nnc1-c1cccnc1 | -5% | -14 | -3 | ? | -3% | 8.3µM*
COC(=O)[C@@H]1C[C@H]2CC[C@H](O)C[C@H]2N1Cc1ccc(-c2ccccc2)cc1 | 14% | -2 | -6 | 15% | 3% | -4%
O=C(COc1cc2oc(=O)c3c(c2cc1Cl)CCC3)Nc1cccnc1 | -4% | 21 | 28* | 149% | -1% | 190%
O=C(NCCCNC(=O)c1ccc(Cl)cc1Cl)c1ccccn1 | 35% | -6 | -3 | 21% | 1% | 14%
COc1ccc(CNC(=O)C[C@@H]2CC[C@@H](NS(=O)(=O)c3cccc(OC)c3)[C@@H](CO)O2)cc1 | -5% | nt | nt | nt | nt | nt
O=C(O)c1ccc(S(=O)(=O)c2ccc3c(c2)C(=O)N(c2ccccc2[N+](=O)[O-])C3=O)cc1 | -3% | -33 | -1 | 6% | -4% | 13µM*
COc1cc(C(C(=O)NC2CCCC2)N(CCO)C(=O)Cn2nnc(-c3ccc(C)o3)n2)ccc1O (stereo not drawn) | 3% | 10 | -4 | 5% | -3% | -10%
O=C(CC(O)c1ccccc1)Nc1ccccn1 (stereo not drawn) | 7% | nt | nt | nt | nt | nt
